# Source: PubChem
# Compounds with a hit are over-represented: about 2.3% of the library has one in this group of screens.
# PTHR1 ag: agonists of human PTHR1 parathyroid hormone receptor; Q03431; HEK293 GP2 PTHR1 cells, GloSensor cAMP luminescence, 1 h; Potency, µM (series often up to 115 µM), for the others: top-dose activation, hits mostly activators; 410,000 compounds, 0.075% hits; note: nearly all actives have a fitted effect of over 55% in size
#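 HEK-293-derived GP2 cells expressing PTHR1 and a GloSensor cAMP reporter, 3,000/well, plated overnight, given luciferin plus IBMX (each 0.5 mM as added) for 1 h at 37 °C, then compound for 1 h at 37 °C. Luminescence was read after 15 min at room temperature.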
# Glioma ERSR ind: induces the endoplasmic reticulum stress response in human glioma cells; U87-MG GRP78 promoter luciferase reporter, 16 h; Potency, µM, for inactives: at the top dose activation, actives largely listed as activators; 420,000 compounds, 0.02% hits; AID 602332; note: series mostly up to about 76 µM; % of control where 0% means no effect; nearly all actives have a fitted effect of over 35% in size
#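 Stably transfected U87-MG human glioma cells carrying a GRP78-based luminescent sensor were seeded at 1000 cells/well, pin-dosed with compounds and incubated 16 h. Luciferase reagent was then added, and end-point luminescence was read after 10 min at room temperature.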
# ALOX12 inh: inhibitors of human 12S-lipoxygenase ALOX12 | P18054 | purified 12hLO, xylenol orange hydroperoxide absorbance | Potency, µM (highest dose often 108 µM), without a hit: top-dose activity change, negative = inhibition, most hits filed as inhibitors | 580,000 compounds, 1.1% hits | AID 1671190; note: % is set by controls: 0 for no effect and ±100 for the full control effect
#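 Purified human 12hLO (150 nM final) in 25 mM Hepes, 0.01% Triton X-100, pH 7.0 was preincubated 15 min at room temperature with compound. Then 40 uM arachidonic acid was added, 30 min. Hydroperoxide was read by Fe-XO absorbance ratio 573/405 nm.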
# GLP1R inv ag: GLP-1 receptor (human) inverse agonism; P43220; HEK293 GLP-1R CRE-luciferase, luminescence, 24 h; GLP-1R form is constitutively active; Potency, µM (series often up to 38.3 µM), for the others: top-dose activity change, negative = inhibition, hits mostly inhibitors; 410,000 compounds, 1.6% hits; note: % is set by controls: 0 for no effect and ±100 for the full control effect; nearly all actives have a fitted effect of over 55% in size
# Target sequence (P43220 whole entry, looked up): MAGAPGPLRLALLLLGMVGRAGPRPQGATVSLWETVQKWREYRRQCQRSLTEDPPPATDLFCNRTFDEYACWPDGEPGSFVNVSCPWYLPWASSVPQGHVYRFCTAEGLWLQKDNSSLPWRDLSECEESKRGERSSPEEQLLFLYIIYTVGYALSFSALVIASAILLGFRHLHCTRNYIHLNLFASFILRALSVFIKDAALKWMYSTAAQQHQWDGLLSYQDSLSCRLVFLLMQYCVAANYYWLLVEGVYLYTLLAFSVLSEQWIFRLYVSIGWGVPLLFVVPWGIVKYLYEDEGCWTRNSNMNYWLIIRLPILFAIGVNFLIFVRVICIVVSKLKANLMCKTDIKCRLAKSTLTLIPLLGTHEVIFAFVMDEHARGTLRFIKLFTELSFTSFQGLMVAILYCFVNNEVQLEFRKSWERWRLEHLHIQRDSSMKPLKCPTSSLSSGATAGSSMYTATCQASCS
#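 Assay principle: reduced luminescence from a cAMP-responsive reporter in HEK293 cells co-expressing a constitutively active GLP-1R. Conditions: 24 hr compound incubation, 37 deg C, 5% CO2.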
# GLP1R ag: GLP-1 receptor (human) agonism; P43220; HEK293 GLP-1R CRE-luciferase, luminescence, 4-6 h; cells express a hypersensitive GLP-1R form; Potency, µM (doses to about 45.6 µM), inactives show top-dose activation, usual class: activators; 380,000 compounds, 0.007% hits; note: % of control where 0% means no effect
# GLS inhibitor: blocks human kidney-isoform glutaminase activity; O94925; GLS enzymatic activity, qHTS titration; Potency, µM (series often up to 45.5 µM), inactives show at the highest dose activity change, negative = inhibition, hits mostly inhibitors; 410,000 compounds, 0.21% hits; AID 624170; note: % is set by controls: 0 for no effect and ±100 for the full control effect
#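 hKGA; 45 mM KH2PO4 pH 8.2 + 0.02% Tween-20; cpd via pin tool; 1 mM Gln soln; GluOx/HRP/Amplex Red; RT 30 min; fluor. t0 & final.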
# Active calls of the source: *; i = inactive; ? = inconclusive; . = not tested or not shown; [ ] = remark or other dose. Calls come from the whole dose curve; as a rule, active = well fitted curve in the direction sought with a large enough effect; inconclusive = small, poorly fitted or top-dose-only effect, or another doubt; inactive = no such curve, though single readings can be large; an effect the other way counts as inactive or inconclusive. Potency is the fitted concentration of half-maximal effect.
SMILES,PTHR1 ag,Glioma ERSR ind,ALOX12 inh,GLP1R inv ag,GLP1R ag,GLS inhibitor
COc1ccc(C)cc1CN(C)C(=O)C1CCN(C(=O)c2cccc3ccccc23)CC1,.,.,1%,.,.,.
COc1ccc(-c2cc(C(=O)NCc3ccc(F)cc3)c3ccccc3n2)c(OC)c1,.,.,16µM*,.,.,.
CCOC(=O)NC1CCCN(CC=C(C)C)C1 (configuration not stated),.,.,48%,.,.,.
COc1ccc(NC(=S)NC(NC(=O)c2ccc(Cl)cc2Cl)C(Cl)(Cl)Cl)c([N+](=O)[O-])c1 (configuration not stated),-13%[57.5 µM],0%,?,10µM*,-1%,13%
Cc1ccc(-c2cc(C(F)F)n3nc(C)c(Cl)c3n2)cc1C,.,.,-19%,.,.,.
CCCCn1c(O)c(/C=C/C=C/C=Nc2ccccc2)sc1=S,i,?,13µM*,?,0%,-22%
CCCCCCCNC1=CC(=O)CC(c2ccccc2)C1 (configuration not stated),i,3%,-7%,11µM*,7%,-3%
CCSc1nnc(NC(=O)c2ccc3ccccc3n2)s1,-17%[57.5 µM],-7%,2%,5µM*,-19%,-6%
Cc1ccc(CNC(=O)c2ccc(C)c(S(=O)(=O)N3CCCCC3)c2)cc1,-11%,-4%,255%,?,11%,-5%
COc1cccc(-c2ccc3ncnc(NCc4ccccc4)c3c2)c1,.,?,-17%,.,.,.
COc1cc(NC(=O)NC(C)c2c(-n3cccc3)sc3c2CCCC3)cc(OC)c1OC (configuration not stated),-6%,-3%,?,11µM*,.,-6%
CC(C)N(C)CC1CCN(C(=O)NCCc2ccc(F)cc2)CC1,.,.,12%,.,.,.
Cc1ccc(C(=O)N/N=C/c2ccc(-c3cccc(Cl)c3)o2)cn1,-29%,-5%,195%,7.9µM*,-4%,-1%
CC(C)NC(=O)CSc1nc(C2CC2)nc2ccccc12,.,.,-25%,.,.,.
COc1ccc(OC)c(CNC(=O)c2cc(Br)ccc2O)c1,.,.,-39%,.,.,.
Cc1ccc(C(=O)C(Cl)C(=O)c2ccc(C)cc2)cc1,.,.,-20%,.,.,.
COc1cccc(-c2nc(SCC(=O)Nc3nc(-c4ccccc4)c(C)s3)[nH]c(=O)c2C#N)c1,-18%,-4%,14µM*,2%,21%,-1%
NC(=S)N/N=C/c1ccccc1OC(=O)/C=C/c1ccccc1,-10%,2%,5.6µM*,2.5µM*,14%,17%
COc1ccc(OC)c(NC(=O)CC2SC(=Nc3ccc(F)cc3)N(CCC3=CCCCC3)C2=O)c1 (configuration not stated),-2%,3%,-29%,4.5µM*,10%,-7%
C=C(C)Cn1c(NCc2ccccc2)nc2c1c(=O)n(C)c(=O)n2C,.,.,2%,.,.,.
CC1CC(=O)Nc2cc(S(=O)(=O)N3CCN(c4ccccc4F)CC3)ccc2S1 (configuration not stated),.,.,-57%,.,.,.
O=C(CC12CC3CC(CC(C3)C1)C2)Nc1ccc(-c2nc3ccccc3o2)cc1,.,.,-17%,.,.,.
CCNC(=S)N/N=C/c1cn(Cc2ccccc2F)c2ccccc12,i,-2%,40µM*,?,14%,23%
Cc1nc2scc(C)n2c(=O)c1S(=O)(=O)Nc1cccc(O)c1,-24%,-4%,-14%,5%,.,-3%
COc1ccc(C(C)=O)c(OCc2cc(OC)c(Br)cc2OC)c1,.,.,-17%,.,.,.
SMILES,PTHR1 ag,Glioma ERSR ind,ALOX12 inh,GLP1R inv ag,GLP1R ag,GLS inhibitor
O=C(Cn1nc2c(cc1=O)CCCC2)Nc1ccccc1Br,.,.,-8%,.,.,.
CC(C)c1ccc(-n2nnnc2C2(Nc3ccccc3)CCCC2)cc1,.,.,52%,.,.,.
Cc1[nH]c2ccc(C(=O)N3CCN(c4ccccc4Cl)CC3)cc2c1C,i,-3%,-11%,?,-1%,-2%
CCOc1ccc(-n2c(=S)sc3c(=O)[nH]c(SCC(=O)N4CCC(C)CC4)nc32)cc1,-33%,-2%,45µM*,?,3%,7.1µM*
O=C(Nc1nccs1)c1ccc[n+]([O-])c1,.,.,-54%,.,.,.
CN1CCN(C2Cc3ccccc3Sc3ccc(Cl)cc32)CC1 (configuration not stated),i,-4%,?,?,3%,12%
COC(=O)CSc1cc(C(C)(C)C)c(O)c(C(C)(C)C)c1,.,.,-71%,.,.,.
O=C(Nc1ccccc1N1CCCC1)C1CCN(S(=O)(=O)c2cccc(C(F)(F)F)c2)CC1,i,-1%,?,?,2%,14%
CSc1ccccc1NC(=O)/C(=C/c1ccco1)c1ccccc1,.,.,50µM*,.,.,.
O=C(NC1CCCC1)c1ccc(Oc2nccnc2Sc2ccccc2)cc1,.,.,-20%,.,.,.
COc1ccc(N2CSC3=C(C#N)C(c4cc(OC)c(OC)cc4OC)CC(=O)N3C2)c(OC)c1 (configuration not stated),i,-4%,28µM*,18%,5%,9%
Cc1ccc(C)c(NC(=O)CSc2nccn2-c2cccc(C)c2C)c1,-68%,-2%,5%,13µM*,.,3%
O=C(c1ccccc1)c1sc(N2CCCCCC2)nc1-c1ccccc1,-18%,-1%,43%,5µM*,12%,8%
Cc1ccc(-c2csc(Nc3ccc(O)c(C(=O)O)c3)n2)cc1,.,.,35µM*,.,.,.
